Records with an inconclusive call do not appear. Values without a mark were called inactive. The source made the active and inactive calls. Calls follow the shape of the dose curve; as a rule, active = well fitted curve in the direction sought with a large enough effect in the repeat runs; inconclusive = weak or mixed curves; inactive = no such curve, though single readings can be large; an effect the other way counts as inactive or inconclusive.

Experimental findings from PubChem BioAssay (Tox21) are described below.
% is scaled to controls: 0 for no effect and ±100 for the full control effect.

One assay can be described thus: qHTS assay to identify small molecule agonists of the RXR signaling pathway - cell viability counter screen (AID 1159529). Also: nearly all actives have a fitted effect of over 50% in size. Also: potency is read from the fitted curve at half-maximal effect.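 As to activity change, negative = cytotoxicity: HEK 293T cells carrying an RXR-alpha UAS beta-lactamase reporter.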 The conditions noted are these: RXR-alpha-bla HEK293T viability, CellTiter-Glo, 16 h; series mostly up to 76.8 µM; activity change, negative = cytotoxicity: at the top concentration. The method, boiled down:
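Tox21 10K compounds were tested for cytotoxicity against GeneBLAzer RXR-alpha HEK 293T cells grown in 2% charcoal-stripped FBS. Exposure lasted 16 hr at 37 C, 5% CO2; viability read by CellTiter-Glo luminescence.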
Regarding `CCC(C)O` (stereo not drawn), the “activity change, negative = cytotoxicity” value was -1.19%.

As for `C[N+](C)(C)CCOC(=O)CCC(=O)OCC[N+](C)(C)C`, the “activity change, negative = cytotoxicity” value was 1.77% [at 35.3 µM].

`CCOC(=O)C1=C[C@]2(CC)CCCN3CCc4c(n1c1ccccc41)[C@@H]32`: the “activity change, negative = cytotoxicity” value is -19.4% [at 35.3 µM].

Consider `O=C1c2ccccc2S(=O)(=O)N1CCCCN1CCN(c2ncccn2)CC1`, for which the “activity change, negative = cytotoxicity” value is -19.1% [at 35.3 µM].

Consider `CC(C)(C)Cl`, for which the “activity change, negative = cytotoxicity” value is -1.38%.

As to `C=C(C)C(=O)OCC`, the “activity change, negative = cytotoxicity” value was -1.51%.

Take `O=S(c1cc(Cl)cc(Cl)c1O)c1cc(Cl)cc(Cl)c1O`: the “activity change, negative = cytotoxicity” value is -10.8% [at 35.3 µM].

Regarding `C#CCN(C)CCCOc1ccc(Cl)cc1Cl`, the “activity change, negative = cytotoxicity” value is -12.4% [at 35.3 µM].

Take `c1ccc(-c2ccccn2)nc1`: the “activity change, negative = cytotoxicity” value is -1.66%.

As to `O=C1OC(=O)C2C3C=CC(C3)C12` (stereo not drawn), the “activity change, negative = cytotoxicity” value is 4.92%.

`CCCCCCc1ccc(-c2ccc(C#N)cc2)cc1`: the “activity change, negative = cytotoxicity” value was 2.21%.

For `COC(C)OC`, the “activity change, negative = cytotoxicity” value is 5.73%.

Regarding `CCCCCCCC/C=C\CCCCCCCC(=O)OCC`, the “activity change, negative = cytotoxicity” value is 9.41%.

`CCCCOC(=O)CCCCCCCC(=O)OCCCC`: the “activity change, negative = cytotoxicity” value is 7.96%.

On to `COc1cccc(N(C)C(=S)Oc2ccc3c(c2)CCCC3)n1`, for which the “activity change, negative = cytotoxicity” value is -18.7% [at 35.3 µM].

In the case of `CCCCC`, the “activity change, negative = cytotoxicity” value was -1.16%.

Turning to `Cc1ncc(CO)c(C=O)c1O`, the “activity change, negative = cytotoxicity” value is 2.87% [at 35.3 µM].

With `CN(C)c1ccc(/C=C/c2ccc([N+](=O)[O-])cc2)cc1`, the activity change, negative = cytotoxicity was -5.22% [at 6.97 µM].

`CC1CCC(=O)C1=O` (stereo not drawn): the “activity change, negative = cytotoxicity” value was -8.4%.

Regarding `CCCCCCCCO[C@@H]1O[C@H](CO)[C@@H](O)[C@H](O)[C@H]1O`, the “activity change, negative = cytotoxicity” value is 5.7%.

Consider `CC[N+](C)(CC)CCOC(=O)C(O)(c1ccccc1)C1CCCCC1` (stereo not drawn), for which the “activity change, negative = cytotoxicity” value is 4.02% [at 35.3 µM].

On to `C=C(C)C(=O)OCCO`, for which the “activity change, negative = cytotoxicity” value is -3.83%.

For the molecule `NC(N)=NCCC[C@H](N)C(=O)O`, the activity change, negative = cytotoxicity is 6.89% [at 6.97 µM].

Take `Cc1[nH]c(C)c(Cl)c(=O)c1Cl`: the activity change, negative = cytotoxicity was 7.97% [at 15.8 µM].

For the molecule `COc1cc2nc(N3CCN(C(=O)C4COc5ccccc5O4)CC3)nc(N)c2cc1OC` (stereo not drawn), the “activity change, negative = cytotoxicity” value was -2.97% [at 35.3 µM].

Regarding `CC(COCCO)OCCO` (stereo not drawn), the “activity change, negative = cytotoxicity” value was -7.59%.

Consider `C[C@@H]1C[C@H]2[C@@H]3CCC4=CC(=O)C=C[C@]4(C)[C@@]3(F)[C@@H](O)C[C@]2(C)[C@@]1(O)C(=O)COC(=O)c1ccncc1`, for which the “activity change, negative = cytotoxicity” value is -26.8% [at 35.3 µM].

With `CCCCCCOC(=O)NC(=N)c1ccc(NCc2nc3cc(C(=O)N(CCC(=O)OCC)c4ccccn4)ccc3n2C)cc1`, the Potency is 10.7 µM (active).

Turning to `Nc1cc(C(=O)O)c(O)c(S(=O)(=O)O)c1`, the “activity change, negative = cytotoxicity” value is 3.22%.

Regarding `CCOC(=O)C(F)(F)F`, the “activity change, negative = cytotoxicity” value was 4.36%.

`Cc1ccc(C(C)OC(=O)C2(C)CCC(C(=O)O)C2(C)C)cc1` (stereo not drawn): the “activity change, negative = cytotoxicity” value is 12.2% [at 35.3 µM].

As to `Nc1ccc([N+](=O)[O-])c(C(F)(F)F)c1`, the “activity change, negative = cytotoxicity” value was 2.66% [at 35.3 µM].

Regarding `NCC(=O)O`, the activity change, negative = cytotoxicity was 4.74% [at 15.8 µM].

Regarding `COCC(C)OC(C)=O` (stereo not drawn), the “activity change, negative = cytotoxicity” value was 0.137%.

A further assay in a line: qHTS assay to identify small molecule antagonists of the retinoid acid receptor (RAR) signaling pathway - cell viability counter screen (AID 1159551). Also: nearly all actives have a fitted effect of over 35% in size. The following applies: C3RL4 cells viability, ATP luminescence (CellTiter-Glo), 6 h; series mostly up to 92.4 µM; activity change, negative = cytotoxicity: at the top concentration. The method, boiled down: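 C3RL4 RARE-luciferase cells, 1,000/well, incubated overnight, then dosed with compound plus 1 uM retinol (final). After 6 hr at 37 C, viability read by CellTiter-Glo ATP luminescence following 30 min at room temperature.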
Regarding `CCC(C)O` (stereo not drawn), the “activity change, negative = cytotoxicity” value is 3.33%.

Consider `C[N+](C)(C)CCOC(=O)CCC(=O)OCC[N+](C)(C)C`, for which the “activity change, negative = cytotoxicity” value is 1.37% [at 42.5 µM].

With `CCOC(=O)C1=C[C@]2(CC)CCCN3CCc4c(n1c1ccccc41)[C@@H]32`, the “activity change, negative = cytotoxicity” value was -7.02% [at 42.5 µM].

With `O=C1c2ccccc2S(=O)(=O)N1CCCCN1CCN(c2ncccn2)CC1`, the “activity change, negative = cytotoxicity” value was -3.52% [at 42.5 µM].

On to `CC(C)(C)Cl`, for which the “activity change, negative = cytotoxicity” value was 5.45%.

`C=C(C)C(=O)OCC`: the “activity change, negative = cytotoxicity” value was 0.0347%.

In the case of `O=S(c1cc(Cl)cc(Cl)c1O)c1cc(Cl)cc(Cl)c1O`, the “activity change, negative = cytotoxicity” value is -0.317% [at 42.5 µM].

In the case of `C#CCN(C)CCCOc1ccc(Cl)cc1Cl`, the “activity change, negative = cytotoxicity” value is -6.32% [at 42.5 µM].

Consider `c1ccc(-c2ccccn2)nc1`, for which the “activity change, negative = cytotoxicity” value was -0.176%.

In the case of `O=C1OC(=O)C2C3C=CC(C3)C12` (stereo not drawn), the “activity change, negative = cytotoxicity” value was -1.88%.

Turning to `CCCCCCc1ccc(-c2ccc(C#N)cc2)cc1`, the “activity change, negative = cytotoxicity” value is -3.78%.

With `COC(C)OC`, the “activity change, negative = cytotoxicity” value is 0.664%.

As for `CCCCCCCC/C=C\CCCCCCCC(=O)OCC`, the “activity change, negative = cytotoxicity” value is 1.34%.

As for `CCCCOC(=O)CCCCCCCC(=O)OCCCC`, the “activity change, negative = cytotoxicity” value was -0.511%.

As to `COc1cccc(N(C)C(=S)Oc2ccc3c(c2)CCCC3)n1`, the “activity change, negative = cytotoxicity” value is -1.46% [at 42.5 µM].

On to `CCCCC`, for which the “activity change, negative = cytotoxicity” value was 3.33%.

For `Cc1ncc(CO)c(C=O)c1O`, the “activity change, negative = cytotoxicity” value was 2.47% [at 42.5 µM].

As for `CN(C)c1ccc(/C=C/c2ccc([N+](=O)[O-])cc2)cc1`, the activity change, negative = cytotoxicity was -0.286% [at 8.39 µM].

Turning to `CC1CCC(=O)C1=O` (stereo not drawn), the “activity change, negative = cytotoxicity” value was 1.1%.

As for `CCCCCCCCO[C@@H]1O[C@H](CO)[C@@H](O)[C@H](O)[C@H]1O`, the “activity change, negative = cytotoxicity” value was 0.268%.

Consider `CC[N+](C)(CC)CCOC(=O)C(O)(c1ccccc1)C1CCCCC1` (stereo not drawn), for which the “activity change, negative = cytotoxicity” value is 2.71% [at 42.5 µM].

As for `C=C(C)C(=O)OCCO`, the “activity change, negative = cytotoxicity” value is 1.69%.

As to `NC(N)=NCCC[C@H](N)C(=O)O`, the activity change, negative = cytotoxicity is -0.0145% [at 8.39 µM].

Consider `Cc1[nH]c(C)c(Cl)c(=O)c1Cl`, for which the activity change, negative = cytotoxicity was -2.2% [at 19 µM].

With `COc1cc2nc(N3CCN(C(=O)C4COc5ccccc5O4)CC3)nc(N)c2cc1OC` (stereo not drawn), the “activity change, negative = cytotoxicity” value was -4.76% [at 42.5 µM].

`CC(COCCO)OCCO` (stereo not drawn): the “activity change, negative = cytotoxicity” value was -1.77%.

In the case of `C[C@@H]1C[C@H]2[C@@H]3CCC4=CC(=O)C=C[C@]4(C)[C@@]3(F)[C@@H](O)C[C@]2(C)[C@@]1(O)C(=O)COC(=O)c1ccncc1`, the “activity change, negative = cytotoxicity” value was 3.07% [at 42.5 µM].

`CCCCCCOC(=O)NC(=N)c1ccc(NCc2nc3cc(C(=O)N(CCC(=O)OCC)c4ccccn4)ccc3n2C)cc1`: the “activity change, negative = cytotoxicity” value is 10.2% [at 42.5 µM].

As for `Nc1cc(C(=O)O)c(O)c(S(=O)(=O)O)c1`, the “activity change, negative = cytotoxicity” value is -3.41%.

As for `CCOC(=O)C(F)(F)F`, the “activity change, negative = cytotoxicity” value is 3.3%.

As for `Cc1ccc(C(C)OC(=O)C2(C)CCC(C(=O)O)C2(C)C)cc1` (stereo not drawn), the “activity change, negative = cytotoxicity” value is 0.293% [at 42.5 µM].

As to `Nc1ccc([N+](=O)[O-])c(C(F)(F)F)c1`, the “activity change, negative = cytotoxicity” value was -5.48% [at 42.5 µM].

As to `NCC(=O)O`, the activity change, negative = cytotoxicity was -0.228% [at 19 µM].

Turning to `COCC(C)OC(C)=O` (stereo not drawn), the “activity change, negative = cytotoxicity” value is 3.68%.
